For 33 compounds, Potency results are on record in PubChem BioAssay AID2289 (National Center for Advancing Translational Sciences (NCATS), 2010).

In all, about 340,000 compounds went through this assay and about 3,300 (0.97%) were called active. Another 9% or so got no clear call; they are omitted. The call rests on the fitted dose curve; in most records, active means well fitted inhibition curve with a large enough effect; inconclusive means small, poorly fitted or top-dose-only effect, or effect the other way; inactive means flat fitted curve, though single readings scatter. This is one part of the list.
Potency means the concentration at half of the fitted maximal effect.

The nature of this experiment: qHTS Assay for Modulators of miRNAs and/or Inhibitors of miR-21. Further: nearly all actives have a fitted effect of over 55% in size. The note with it: HeLa miR-21-FLuc reporter, luciferase luminescence, 48 h; actives lower the signal. The gist of the method: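 HeLa cells endogenously expressing miR-21, stably carrying CMV-driven firefly luciferase with a downstream miR-21 binding site, 2000 cells/well. Titrations up to approximately 40 uM, 48 hours; luciferase luminescence read.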
Regarding `Cc1ccc2cc(NC(=O)c3cccc(F)c3)ccc2n1`, the Potency was 0.464 µM (active).
The value for `COc1cc2ccccc2cc1C(=O)Nc1ccccc1Cl` was 1.85 µM (active).
The value for `COc1ccc2nc(NC(=O)c3ccc(Br)s3)sc2c1` was 1.17 µM (active); that for `CCn1c(COc2ccccc2C)nc2ccccc21` was 9.27 µM (active).
With `CN1N=C(C(=O)Nc2ccc3c(c2)CCC3)CCC1=O`, the Potency was 9.27 µM (active).
Next, `O=C(CSc1nnc(-c2ccc(C(F)(F)F)cn2)o1)Nc1cccc(Cl)c1`: 4.14 µM (active).
Next, `CCOC(=O)c1ccc(Nc2cnc3ccccc3n2)cc1`: 1.47 µM (active); `Cc1ccc(Nc2nc(N)c([N+](=O)[O-])c(NCCO)n2)cc1C`: 13.1 µM (active).
The value for `Cc1[nH]c2ccc(C(=O)N3CCCCC3)cc2c1C` was 2.07 µM (active); that for `Cc1ccc2cc(CCNC(=O)c3cccs3)c(=O)[nH]c2c1` was 4.14 µM (active).
For `COC(=O)c1c(-c2cccnc2)csc1NC(=O)c1ccc2c(c1)OCO2`, the Potency is 1.04 µM (active).
The value for `CC(C)Sc1ncnc2c1cnn2-c1ccccc1` was 2.61 µM (active).
Next, `Cn1/c(=N/N=C/c2ccccn2)sc2ccccc21`: 2.07 µM (active); `N/C(=N\OC(=O)CSc1ccccc1)c1ccncc1`: 14.7 µM (active); `Cc1ccc(N=C2NC(=O)/C(=C\c3cccs3)S2)cc1C`: 10.4 µM (active).
Take `c1ccc(N2CCN(c3cnc4ccccc4n3)CC2)cc1`: the Potency is 1.04 µM (active).
The value for `Cc1ccccc1C(=O)Nc1nnc(S(=O)(=O)N2CCCCCC2)s1` was 1.65 µM (active); that for `Cc1ccc(-c2cc3nc(C)cc(C)n3n2)cc1` was 3.69 µM (active).
Take `Cc1nc2cc(NC(=O)C3COc4ccccc4O3)ccc2s1` (configuration not stated): the Potency was 4.14 µM (active).
The value for `Cc1cc(C(=O)N/N=C/c2c(C)nn(-c3ccccc3)c2C)n[nH]1` was 14.7 µM (active); that for `c1ccc2c(c1)oc1c(N3CCOCC3)ncnc12` was 16.5 µM (active); that for `COc1ccc(/C(N)=N/OC(=O)c2ccco2)cc1OC` was 1.85 µM (active).
With `C/C(=N\Nc1ccc(Cl)c(C(=O)O)c1)c1ccc2c(c1)OCO2`, the Potency was 11.7 µM (active).
The value for `CCCCC12CN3CCN(CC(C3)/C1=N\NC(=O)c1ccccc1N)C2` was 9.27 µM (active); that for `COc1ccc2nc(NC(=O)c3cccnc3SC)sc2c1` was 2.93 µM (active).
Regarding `CSc1nc(N)n2nc(-c3ccc(Cl)cc3)cc2n1`, the Potency is 0.826 µM (active).
The value for `Clc1cccc(OCc2nnc(-c3ccccc3Br)o2)c1` was 16.5 µM (active); that for `COc1ccc(CC(=O)Nc2cc3oc4ccccc4c3cc2OC)cc1` was 14.7 µM (active).
Regarding `COc1ccc(Cn2c(C3CC3)nc3ccc(NC(=O)C4CC4)cc3c2=O)cc1`, the Potency was 1.47 µM (active).
The value for `COc1ccc(C(=O)/C=C/Nc2cc(C)on2)cc1` was 2.93 µM (active); that for `CCOc1ccc(N=Nc2c(N)[nH][nH]c2=O)cc1` was 2.93 µM (active).
The value for `O=c1c(Br)c(N2CCCC2)cnn1-c1ccccc1` was 1.85 µM (active).
Next, `Cc1nn(-c2ccccc2)c(Cl)c1/C=N/NC(N)=O`: 16.5 µM (active).
